According to PubChem BioAssay (NCI):
The panel holds about 83,000 compounds, 20% with a hit somewhere; the sample as a whole holds those more often.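 Interpretation: 100, growth as untreated; towards 0, rising growth inhibition; 0, no net growth; 0 to -100, cell death. Compounds scoring below 10 were considered active.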 A number with no mark means an inactive call. The source made the active and inactive calls.

Test system: LOX IMVI melanoma
Test: NCI-60 one-dose screen, 48 h (100 = growth as untreated, 0 = no growth, -100 = all killed)
Details: 10 µM unless noted

SMILES	growth
O=[N+]([O-])c1ccc(N/N=C/c2c(O)ccc3ccccc23)nc1	21%
COc1cc(/C=C/c2nnc(-c3cc(-c4ccccc4)n[nH]3)o2)cc(OC)c1OC	95.4%
COc1cc2c(-c3nc4cc(Cl)c(F)cc4s3)cc(=O)oc2c(C)c1OC	-73.5% (active)
COc1cccc(-c2nnc(N)o2)c1	94.7%
CCCCCCC/C(=N\N=C(N)N)c1ccc(O)cc1	31.4%
CCOC(=O)c1c(NC(=O)C2CCCCC2C(=O)O)sc2c1CCCC2 (centres undefined)	90%
C[N+]1(CCC[N+]2(C)C[C@@H]3[C@H](C2)[C@@H]2C=C[C@H]3C2)CCOCC1 (some centres undefined)	96%
O=C(CCc1nnc(SCc2ccccc2)s1)c1nc2ccccc2[nH]1	80.8%
c1csc([C@@H]2C[C@@H]3Cc4ccc5ccccc5c4N2O3)c1	98.9%
O=C1/C(=C/c2ccc([N+](=O)[O-])s2)Oc2ccc(Br)cc21	-75.6% (active)
CCCCCCC(C)(O)c1ccccc1 (centres undefined)	92%
CCOC(Cc1c(N)[nH]c(=S)[nH]c1=O)OCC	95.3%
CCN1C2=C(SC(=S)C1=C1SC(C(=O)OC)=C(C(=O)OC)S1)SC(=Nc1ccc(OC)cc1)C2=O	-72.1% (active)
COc1cccc2c1O/C(=C\c1c([N+](=O)[O-])ncn1C)C2=O	85.2%
CCCc1cc(=O)n2c(C(=O)Nc3ccccc3OC)c(C(=O)Nc3ccc(F)cc3)sc2n1	44.5% [30 µM]
C=Cc1nn2c(CCC(=O)c3nc4ccccc4[nH]3)nnc2s1	95%
CCOC(=O)C(C(C)=O)c1nc2sc3cc(Cl)ccc3n2c(=N)c1C#N (centres undefined)	97.2%
COc1ccc2nccc(/C=C/c3ccnc4ccc(OC)cc34)c2c1	106%

SMILES	growth
COc1ccc(-c2c(-c3cc(OC)c(OC)c(OC)c3)noc2N)cc1	17.6%
COc1ccc(-c2cc(C(=O)Nc3nc4cc(C)c(C)cc4s3)nc3cc(-c4ccccc4)nn23)cc1OC	95.1%
COc1ccc(-c2cc(Cc3cccs3)c(=O)n(Cn3ccc4ccccc43)n2)cc1	96.5%
COc1ccc(-c2cc(Cc3cccs3)c(=O)n(Cn3cncn3)n2)cc1	98%
Cn1c(=O)c2c(nc(Br)n2CCC(=O)Nc2ccc(F)cc2)n(C)c1=O	89.9%
COc1ccc(/C=C/C(=O)Nc2cccnc2Nc2ccc(F)cc2)cc1	98.9%
O=C1NCC(Nc2ccc(Br)cc2Cl)C(=O)N1 (centres undefined)	105%
CC/C=C\C=C/C(=O)N/C=C/CC1Cc2cccc(O)c2C(=O)O1 (centres undefined)	75%
Cc1cc(C)c2c(c1)N1OC(C2)C[C@H]1/C=C/c1ccccc1 (some centres undefined)	94.4%
Cc1cc(=O)n2n1-c1ccc(Cl)cc1NC(=O)C2	98.6%
CC[C@H](C)C(=O)O[C@H]1C[C@@H](C)C=C2C=C[C@H](C)[C@H](CC[C@@H]3C[C@@H](O)CC(=O)O3)[C@H]21	25.1%
O=C1/C(=C/c2ccc([N+](=O)[O-])o2)Oc2ccc(Br)cc21	5.15% (active)
O=C1NCN(c2ccccc2)C12CCN(CCCC(c1ccc(F)cc1)c1ccc(F)cc1)CC2	61.9%
N#Cc1cnc2cc(OC[C@H](O)CO)c(NC(=O)CC3CSSC3)cc2c1Nc1ccc(OCc2cccc(F)c2)c(Cl)c1	-86.3% (active)
COc1ccc(OC)c2c1[nH]c(=O)c1c3ccccc3cn21	-84.8% (active)
COc1cc(C2CC(=O)Nc3c2cc(Br)c2ccccc32)cc(Br)c1OC (centres undefined)	28.3%
COC(=O)CCC1=C(C)/C(=C/c2[nH]c(-c3ccc[nH]3)cc2OC)N=C1C	-64.3% (active)

Test system: SK-MEL-28 melanoma
Test: as above
Details: 10 µM unless noted

SMILES	growth
O=[N+]([O-])c1ccc(N/N=C/c2c(O)ccc3ccccc23)nc1	64.8%
COc1cc(/C=C/c2nnc(-c3cc(-c4ccccc4)n[nH]3)o2)cc(OC)c1OC	87.9%
COc1cc2c(-c3nc4cc(Cl)c(F)cc4s3)cc(=O)oc2c(C)c1OC	-28.6% (active)
COc1cccc(-c2nnc(N)o2)c1	104%
CSc1nc2c(c(=O)n1C)C(c1ccccc1)C1=C(N2)/C(=C/c2ccccc2)CCC1 (centres undefined)	78.7%
CCCCCCC/C(=N\N=C(N)N)c1ccc(O)cc1	60.4%
CCOC(=O)c1c(NC(=O)C2CCCCC2C(=O)O)sc2c1CCCC2 (centres undefined)	110%
C[N+]1(CCC[N+]2(C)C[C@@H]3[C@H](C2)[C@@H]2C=C[C@H]3C2)CCOCC1 (some centres undefined)	109%
O=C(CCc1nnc(SCc2ccccc2)s1)c1nc2ccccc2[nH]1	108%
c1csc([C@@H]2C[C@@H]3Cc4ccc5ccccc5c4N2O3)c1	103%
O=C1/C(=C/c2ccc([N+](=O)[O-])s2)Oc2ccc(Br)cc21	-66.4% (active)
CCCCCCC(C)(O)c1ccccc1 (centres undefined)	115%
CCOC(Cc1c(N)[nH]c(=S)[nH]c1=O)OCC	102%
CCN1C2=C(SC(=S)C1=C1SC(C(=O)OC)=C(C(=O)OC)S1)SC(=Nc1ccc(OC)cc1)C2=O	-55% (active)
CCOc1nc(-c2ccccc2)cc2c(O)c(-c3nnco3)[nH]c(=O)c12	76.1%
CCCc1cc(=O)n2c(C(=O)Nc3ccccc3OC)c(C(=O)Nc3ccc(F)cc3)sc2n1	68.5% [30 µM]
CCOC(=O)C(C(C)=O)c1nc2sc3cc(Cl)ccc3n2c(=N)c1C#N (centres undefined)	69.8%

SMILES	growth
COc1ccc2nccc(/C=C/c3ccnc4ccc(OC)cc34)c2c1	92.8%
COc1ccc(-c2c(-c3cc(OC)c(OC)c(OC)c3)noc2N)cc1	58.6%
COc1ccc(-c2cc(C(=O)Nc3nc4cc(C)c(C)cc4s3)nc3cc(-c4ccccc4)nn23)cc1OC	94.4%
COc1ccc(-c2cc(Cc3cccs3)c(=O)n(Cn3ccc4ccccc43)n2)cc1	114%
COc1ccc(-c2cc(Cc3cccs3)c(=O)n(Cn3cncn3)n2)cc1	108%
Cn1c(=O)c2c(nc(Br)n2CCC(=O)Nc2ccc(F)cc2)n(C)c1=O	112%
COc1ccc(/C=C/C(=O)Nc2cccnc2Nc2ccc(F)cc2)cc1	98.6%
O=C1NCC(Nc2ccc(Br)cc2Cl)C(=O)N1 (centres undefined)	110%
CC/C=C\C=C/C(=O)N/C=C/CC1Cc2cccc(O)c2C(=O)O1 (centres undefined)	76.9%
Cc1cc(C)c2c(c1)N1OC(C2)C[C@H]1/C=C/c1ccccc1 (some centres undefined)	104%
Cc1cc(=O)n2n1-c1ccc(Cl)cc1NC(=O)C2	101%
O=C1/C(=C/c2ccc([N+](=O)[O-])o2)Oc2ccc(Br)cc21	70.8%
O=C1NCN(c2ccccc2)C12CCN(CCCC(c1ccc(F)cc1)c1ccc(F)cc1)CC2	56.8%
N#Cc1cnc2cc(OC[C@H](O)CO)c(NC(=O)CC3CSSC3)cc2c1Nc1ccc(OCc2cccc(F)c2)c(Cl)c1	-84.6% (active)
COc1ccc(OC)c2c1[nH]c(=O)c1c3ccccc3cn21	-83.8% (active)
COc1cc(C2CC(=O)Nc3c2cc(Br)c2ccccc32)cc(Br)c1OC (centres undefined)	73%
COC(=O)CCC1=C(C)/C(=C/c2[nH]c(-c3ccc[nH]3)cc2OC)N=C1C	-0.539% (active)
